# Screening results: PubChem, The Scripps Research Institute Molecular Screening Center
# GPR151 activ: activators of human GPR151, primary screen, cell-based, PathHunter beta-arrestin, luminescence. G-protein coupled receptor 151 (Homo sapiens), Q8TDV0. PathHunter beta-arrestin GPR151 cells. activation, % at 11.2 µM. 650,000 compounds, 1% hits. AID 1508602, 2020; in the data active = activation above about 4.9%;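 also: 0% = median of compound wells and 100% = cells with positive control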
# MITF primary: MITF inhibitors, primary screen, biochemical, AlphaScreen, human; AlphaScreen MITF homodimerization, bead proximity signal; 650,000 compounds, 0.91% hits; Microphthalmia-associated transcription factor (Homo sapiens), O75030; inhibition, % at 2.6 µM; in the data active = inhibition above about 50%;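 also: 0% = vehicle wells with protein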
# FBW7 act: FBW7 E3 ligase activators, primary screen, biochemical, AlphaScreen, human; AlphaScreen FBW7–phospho-cyclin E peptide binding, activator screen; F-box/WD repeat-containing protein 7 (Homo sapiens), Q969H0; normalized activity (activation), % at 26.1 µM; 650,000 compounds, 0.13% hits; AID 1259310, 2017; in the data active = normalized activity above about 1.9%;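 also: purified mutant Fbw7 with reduced substrate affinity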
# Target sequence (Q969H0 whole entry, looked up): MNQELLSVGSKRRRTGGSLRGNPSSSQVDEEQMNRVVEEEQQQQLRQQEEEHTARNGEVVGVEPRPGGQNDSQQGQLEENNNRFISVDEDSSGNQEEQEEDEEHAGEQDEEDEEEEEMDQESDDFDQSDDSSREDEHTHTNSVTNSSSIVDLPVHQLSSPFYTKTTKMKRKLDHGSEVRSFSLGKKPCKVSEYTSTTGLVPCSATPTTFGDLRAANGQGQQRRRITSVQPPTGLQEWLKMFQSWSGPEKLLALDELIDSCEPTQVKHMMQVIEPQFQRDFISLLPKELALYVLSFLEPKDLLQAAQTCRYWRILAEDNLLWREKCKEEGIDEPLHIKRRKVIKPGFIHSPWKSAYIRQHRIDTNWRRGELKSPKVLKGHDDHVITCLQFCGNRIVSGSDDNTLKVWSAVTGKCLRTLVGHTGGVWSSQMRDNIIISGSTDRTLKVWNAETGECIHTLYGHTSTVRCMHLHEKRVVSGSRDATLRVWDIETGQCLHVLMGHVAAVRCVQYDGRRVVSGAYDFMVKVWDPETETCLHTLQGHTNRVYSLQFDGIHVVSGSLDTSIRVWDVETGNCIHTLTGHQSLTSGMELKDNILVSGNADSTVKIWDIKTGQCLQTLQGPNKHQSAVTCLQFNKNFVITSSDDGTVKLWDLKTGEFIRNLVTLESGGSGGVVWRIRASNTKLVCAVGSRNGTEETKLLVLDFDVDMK
# TEAD-YAP block: TEAD-YAP interaction inhibition, primary screen, TEAD-YAP interaction inhibitor project, luminescence, HEK-TIYL cells. TEAD-Gal4/YAP UAS-luciferase luminescence. 640,000 compounds, 1.4% hits. inhibition, % at 9.12 µM; in the data active = inhibition above about 32%;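 also: 0% = median of test compound wells and 100% = reference inhibitor wells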
# The depositor's hits bear a star. Most compounds without a hit are left out; they make up all but 3.5% or so of the library.
SMILES,GPR151 activ,MITF primary,FBW7 act,TEAD-YAP block
O=C1CCN(Cc2cc(F)cc(F)c2)CCN1CC1CCCCC1,-1,10,0,8
CCN1C(=C2C(=O)c3ccccc3C2=O)C=Cc2cc(C)ccc21,1,9,0,-44
COc1cccc(CN2CCN(S(=O)(=O)c3ccc4ccccc4c3)CC2)c1,0,19,0,1
COc1cc([N+](=O)[O-])cc(/C=N/NC(=O)c2ccncc2)c1O,-1,83*,-1,5
CCOC(=O)c1[nH]c(C)c(C(=O)Nc2ccccc2C)c1C,-1,-5,0,44*
CCN1CCc2c(sc(NC(C)=O)c2-c2nc3ccccc3s2)C1,0,10,0,69*
Cc1c(C(=O)NNC(=O)Nc2ccc(F)cc2F)cccc1[N+](=O)[O-],1,0,0,-13
O=C(Cc1ccc(N2CCC(NCCn3ccnc3)CC2)cc1)NCc1ccccc1,1,5,0,47*
Cc1cc(/C=c2\sc3nc4ccccc4n3c2=O)c(C)n1C1CCCC1,1,0,0,70*
CCN(CC)S(=O)(=O)c1cccc(C(=O)Oc2cccc(NC(=O)c3ccc(OC)cc3)c2)c1,-2,-4,0,66*
O=C(Nc1cccnc1)c1cc2n(n1)C(C(F)(F)F)CC(c1ccc(Br)cc1)N2 (configuration not stated),-1,3,0,-5
O=C(NCCCN1CCc2ccccc2C1)Nc1ccc(Br)cc1,0,-10,3.1*,-15
COc1cccc(C(NC(=O)c2ccccc2)c2ccc3cccnc3c2O)c1 (configuration not stated),-1,17,-2,13
C=C1C(c2ccc(C)cc2)=CCc2cc(C)cc(C)c21,-5,11,0,54*
Nc1nc(SCC(=O)Nc2ccccc2C(=O)NC2CCCC2)n[nH]1,1,6,0,4
COC(=O)c1ccc(COC(=O)c2ccc(OCc3c(C)noc3C)c(OC)c2)cc1,0,1,0,-26
COC(CNC(=O)c1ccc2c(c1)N=C(C)c1ccccc1S2)OC,0,14,0,10
NC(=O)c1ccc(-c2nc(NCCc3ccc(O)cc3)c3ncn(C4CCCCC4)c3n2)cc1,1,0,0,44*
COc1cc(Nc2nc(C)cc(Nc3ccc(NC(C)=O)cc3)n2)cc(OC)c1OC,1,15,0,-1
CN(C)c1ccc(/C=N/Nc2ccc(Cl)c(C(=O)O)c2)cc1,1,21,0,-83
CC(C)N(CCNC(=O)C1CCN(c2ccc(Nc3ccc(N4CCOCC4)cc3)nn2)CC1)C(C)C,-1,-4,0,-9
CC(C)(C)c1ccc(OCCCN2C(=O)C(=O)c3ccccc32)cc1,-1,12,0,6
Cc1ccc([N+](=O)[O-])cc1S(=O)(=O)Nc1ccc(N)cc1,-1,9,0,-1
COc1ccc(C2CC(=O)C3=C(C2)NC(C)=C(C(=O)OC(C)C)C3c2cccc(C)c2)cc1OC (configuration not stated),-1,4,0,52*
CCOc1ccc(Nc2nc(-c3sc(C)nc3C)cs2)cc1,-1,6,0,41*
SMILES,GPR151 activ,MITF primary,FBW7 act,TEAD-YAP block
CC(C)(C)C(=O)Nc1ccc(C(=O)/C=C/c2ccco2)cc1,0,-2,0,37*
Cc1cc(=O)n(C)c(=O)n1CCCCBr,1,-3,0,2
Cc1ccc(C(=O)N/N=C\c2ccc(O)c([N+](=O)[O-])c2)cn1,0,8,0,5
COC(=O)c1ccccc1NC(=O)NNC(=O)c1csc(C)c1-c1ccc(C)cc1,2,1,0,33*
O=C1C(=O)c2ncccc2-c2cccnc21,0,57*,-2,75*
O=C(c1cnn(-c2ccccc2)c1-n1cccc1)N1CCN(c2ccccn2)CC1,0,17,0,9
COc1ccc(Cl)cc1-n1c(SCc2cc(=O)n3ccccc3n2)nc2[nH]ncc2c1=O,-1,5,0,60*
COc1ccc(-n2ncc3c(Nc4cccc5c4CCCC5)ncnc32)cc1,1,-4,0,47*
O=C(Nc1ccc2c(c1)OCCO2)c1ccccc1F,-7,8,0,41*
O=C(O)c1ccc(N2C(=O)c3ccc(Oc4ccc([N+](=O)[O-])cc4)cc3C2=O)cc1[N+](=O)[O-],0,-10,2.5*,3
c1nc(NCCCNC2CCCCC2)c2c3c(sc2n1)CCC3,-1,-2,0,1
CC(C)Oc1ccc(Br)cc1C=C1C(=O)OC(C)(C)OC1=O,0,11,0,3
CC(C)(C)c1ccc(-c2nc(-c3ccccc3)c3ccccn23)cc1,2,-12,0,14
